Assay outcomes (PubChem BioAssay)
A selection: hits, their analogues and other compounds. The true share with any hit is near 28%.
CYP2C19 inhib: inhibitors of human CYP2C19. P33261. CYP2C19 Supersomes, luciferin-H EGE luminescence, 30 min. inhibition, % at 5 µM. 21% of 96,000 active;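 active = CYP2C19 inhibition above a set limit at 5 µM in the primary screen, cut at about 50% in these data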;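 note: plate controls were negative control wells for no effect and 2.5 mM tranylcypromine positive control for full effect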
CYP2C9 inhib: human CYP2C9 inhibition. CYP2C9 Supersomes, luciferin-H conversion, luminescence. inhibition, % at 5 µM. 20% of 96,000 active. P11712;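 active = blocking of liver enzyme CYP2C9 beyond about 50% at 5 µM, limit read from the data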
D1 allo mod: D1 dopamine receptor (human) allosteric modulation. 5.9% of 58,000 active. AID 641. B-score at 10 µM. HEK293 D1, CRE-luciferase, dopamine EC30 potentiation; actives deviate in either direction;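 active = luminescence count or its row- and column-corrected plate score outside the 99.7% band of the plate's sample wells, on either side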
Target sequence (P21728 whole entry, looked up): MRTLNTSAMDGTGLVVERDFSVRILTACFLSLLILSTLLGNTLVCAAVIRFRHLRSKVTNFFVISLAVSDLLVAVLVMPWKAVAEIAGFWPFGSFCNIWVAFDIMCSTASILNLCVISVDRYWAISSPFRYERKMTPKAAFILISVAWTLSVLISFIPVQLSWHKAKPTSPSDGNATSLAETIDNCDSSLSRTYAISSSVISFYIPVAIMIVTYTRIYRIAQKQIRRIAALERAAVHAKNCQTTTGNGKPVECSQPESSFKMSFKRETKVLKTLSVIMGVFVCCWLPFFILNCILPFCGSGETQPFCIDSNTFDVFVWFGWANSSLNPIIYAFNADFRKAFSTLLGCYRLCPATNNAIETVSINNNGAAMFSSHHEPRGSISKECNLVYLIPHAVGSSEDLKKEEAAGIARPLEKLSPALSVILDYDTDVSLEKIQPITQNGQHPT
CYP2C9 activ: CYP2C9 (human) activation; recombinant CYP2C9, luciferin-H conversion, luminescence; active compounds read high; factor 1 = untreated enzyme, 0 = blocked; P11712; 1.4% of 96,000 active; activation factor at 5 µM;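 active = activation factor of 2 or more for CYP2C9 at a 5 µM dose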;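 note: 0 = sulfaphenazole-blocked wells and 1 = vehicle-only wells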
CYP2C19 activ: cytochrome P450 2C19 (human) activation; P33261; recombinant CYP2C19, luciferin-H EGE luminescence; active compounds read high; 0 = fully inhibited enzyme, 1 = untreated enzyme; activation factor at 5 µM; 96,000 tested, under 10 active; AID 1025;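 active = activation factor of at least 2 at 5 µM in the primary screen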;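 note: 0 = wells with 2.5 mM tranylcypromine and 1 = vehicle-only wells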
hDAT+cocaine: changed human dopamine transporter uptake under cocaine IC80; Q01959; LLC-PK1 hDAT cells, [14C]-dopamine uptake with cocaine IC80; actives deviate in either direction; B-score at 10 µM; 1.3% of 110,000 active; AID 449768;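 active = Z score or B-score, a plate-position-corrected score, falls beyond the plate's 99.7% confidence bounds, in either direction; inactive = both scores lie inside the 99.7% bounds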;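 note: scored against the spread of the other compound wells on the same plate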
An asterisk follows results filed as active; · = no result shown.

SMILES	CYP2C19 inhib	CYP2C9 inhib	D1 allo mod	CYP2C9 activ	CYP2C19 activ	hDAT+cocaine
CC(C)(O)C#CC#CCN1CCOCC1	-6.1	9.5	-0.459	0.9	1.1	-0.694
CCc1ccccc1NC(=O)CC1S/C(=N\c2nccs2)N(CC)C1=O (stereo not given)	96.1*	97.2*	-0.342	0	0	-0.143
COc1ccc(CCNC(=O)NC23CC4CC(CC(C4)C2)C3)cc1OC	37.3	-46.5	·	1.5	0.6	0.615
COc1ccc(-c2c3c(nc4sc5c(Cl)nc(C)nc5c24)CCC3)cc1	-6.2	57.9*	·	0.4	1.1	-0.781
O=C(Nc1ccc(S(=O)(=O)N2CCCCCC2)cc1)C1CCCO1 (stereo not given)	15.6	37.9	-0.732	0.6	0.8	-0.329
COc1ccc(S(=O)(=O)N(CCCN2CCCC2=O)Cc2cc3cc(C)c(C)cc3[nH]c2=O)cc1	22.5	67.6*	1.92	0.3	0.8	-0.00337
COc1cccc(/C=N/n2c(C)nc3ccccc3c2=O)c1O	37.6	68.6*	0.727	0.3	0.6	0.347
CCOC(=O)CCc1nc2ccccc2[nH]1	68.8*	24.3	-0.856	0.8	0.3	0.1
CCc1nc2c(c(SC)nn2-c2ccccc2)c(N)c1C(=O)OC	2.5	14.9	·	0.9	1	1.73
O=C(CSc1ccc2nnc(-c3ccccn3)n2n1)N1CCN(c2ccccc2)CC1	38.5	-0.8	-0.51	1	0.6	0.571
Cc1cc(C(=O)Nc2sc3c(c2C#N)CCC(C(C)(C)C)C3)no1 (stereo not given)	6.6	34.0	0.224	0.7	0.9	-0.397
COc1cc2c(cc1NC(=O)C(c1ccccc1)c1ccccc1)CCCC2	83.1*	95.9*	·	0	0.2	-0.0147
CSCCC(NC(=O)COc1ccccc1)C(=O)N1CCN(c2ccccc2F)CC1 (stereo not given)	74.0*	78.2*	-1.32	0.2	0.3	1.44
CCc1ccc(NC(=O)Cn2c(=O)oc3cc(S(=O)(=O)N4CCOCC4)ccc32)cc1	-16.7	-12.7	-0.286	1.1	1.2	0.0161
Cc1nc2ccc(NS(=O)(=O)c3ccc4c(c3)OCCO4)cc2s1	97.5*	97.9*	·	0	0	-1.25
Cc1[nH]c2ccccc2c1SCC(=O)N1CCCc2ccccc21	75.9*	8.7	·	0.9	0.2	0.455
O=C(Nc1ccc(NC(=O)C2CC2)nc1)c1ccncc1	13.3	55.6*	0.106	0.4	0.9	0.0154
CCOc1ccc2[nH]c(=O)c(CN(Cc3ccccc3OC)C(=O)c3ccccc3)cc2c1	26.9	43.5	·	0.6	0.7	0.599
CCOc1ccc(C(Nc2ccc(C)cc2)P2(=O)OCCCO2)cc1 (stereo not given)	21.6	-26.3	·	1.3	0.8	0.843
COC(=O)C1=C(C)NC(C)=C(C(=O)OC)C1c1ccccn1	21.8	83.3*	-1.28	0.2	0.8	-0.809
COc1ccc(/C=N/n2cc(-c3ccc(OC)cc3)nc2N)cc1	7.3	12.4	0.0928	0.9	0.9	0.963
COc1ccccc1CN1CCN(C(CC(C)C)c2nnnn2Cc2cccs2)CC1 (stereo not given)	92.3*	58.2*	-1.04	0.4	0.1	1.29
CCOCCCNC(=O)c1cc(C)nn1-c1ccccc1	6.0	18.5	0.0188	0.8	0.9	-0.0204
COc1ccc(/C=N/NC(=O)Cc2csc(Nc3cccc(C(F)(F)F)c3)n2)cc1C	·	·	·	·	·	2.95
OCc1nn2c(c1Br)NC(c1ccccc1)CC2C(F)(F)F (stereo not given)	71.4*	74.2*	0.579	0.3	0.3	0.931
SMILES	CYP2C19 inhib	CYP2C9 inhib	D1 allo mod	CYP2C9 activ	CYP2C19 activ	hDAT+cocaine
CN(C(=O)CSC1=Nc2ccccc2C2=NC(c3ccccc3)C(=O)N12)C1CCCCC1 (stereo not given)	15.8	41.4	·	0.6	0.8	1.39
CCc1ccc(NC(=O)C2(c3ccccc3)CC2(Cl)Cl)cc1 (stereo not given)	33.4	40.4	·	0.6	0.7	-0.936
CC(=O)OCCCN1c2ccccc2Nc2nnc(-c3ccccc3)cc21	61.3*	·	·	·	0.4	-0.00764
O=S(=O)(Cc1cnc(Cl)s1)c1ccccc1	47.4	7.4	·	0.9	0.5	-0.652
CCOC(=O)C1=C(C)N(Cc2ccccc2)C(=O)NC1c1ccccc1OS(=O)(=O)c1ccccc1[N+](=O)[O-] (stereo not given)	·	·	·	·	·	0.472
Oc1ccc(Br)cc1/C=N/N1CCN(Cc2ccccc2)CC1	2.2	-10.3	·	1.1	1	2.45*
O=c1oc2ccccc2n1CSC1=NCCS1	88.2*	44.9	-0.516	0.6	0.1	-0.865
